Assay results taken from PubChem BioAssay AID372 (MTDP, 2006).
In all, about 100,000 compounds went through this assay and about 770 (0.77%) were called active. The list comes from a sample in which actives are over-represented; it also holds similar structures and randomly drawn compounds. Values without a mark were called inactive. No stated cut-off is given here; in the data, active means inhibition above about 50%; inactive means the rest.

These compounds were tested against Gag-Pol polyprotein (Human immunodeficiency virus type 1 group M subtype B (isolate HXB2)) (UniProt P04585) (assay: RNase H inhibition, HIV 1 Gag Pol polyprotein, FRET biochemical assay, screening (AID 372)). Settings: HIV-1 RT RNase H, FRET RNA/DNA substrate fluorescence; at 10 µM; hits give high values.

SMILES	inhibition
COc1cc(/C=N/N2C(=O)c3cccc4cccc(c34)C2=O)cc(I)c1O	13%
O=C(Nc1ccccc1C(=O)N1CCCC1)c1ccccc1	0%
Cc1ccc([N+](=O)[O-])cc1/C=C1/SC(=S)N(c2cccc(C(F)(F)F)c2)C1=O	5%
CC1=C(C(=O)Nc2ccc(Br)cc2)C(c2ccc(C)cc2)NC(=S)N1 (centres undefined)	57% (active)
O=C(O)c1ccc(C(=O)Nc2ccccc2Br)c(C(=O)O)c1	54% (active)
O=[N+]([O-])c1ccc(N/N=C/c2ccc(O)c(O)c2)cc1	57% (active)
O=C(c1c(Cl)cccc1Cl)N1CCN(c2ccc(Cl)cc2)CC1	9%
COc1ccc(/C=N/c2sc(C)c(C)c2C#N)cc1	12%
COc1ccccc1-c1c(C(F)(F)F)oc2c(CN(C)C)c(O)ccc2c1=O	24%
O=C1c2ccccc2NC(c2ccccc2O)N1c1ccc(Cl)cc1 (centres undefined)	12%
Cc1ccc(-c2cc(C(=O)N/N=C/c3ccc([N+](=O)[O-])cc3)[nH]n2)cc1	24%
Cc1ccc(C(=O)Nc2ccc(F)cc2F)cc1[N+](=O)[O-]	18%
O=C(Nc1ccc2oc(-c3ccccc3)nc2c1)c1ccc2c(c1)OCCO2	11%
Cc1cc(NC(=O)c2ccc(I)cc2)ccc1NC(=O)c1ccccc1	50% (active)
O=C(N/N=C\c1ccc(OC(=O)c2ccc(Br)cc2)cc1)c1ccc(Br)cc1	14%
Cc1cc(C)c2oc(-c3ccc(C)c(NC(=S)NC(=O)c4cccc(F)c4)c3)nc2c1	0%
CCCOc1ccc2ccccc2c1C=C1C(=O)NC(=S)NC1=O	23%
CCCCN1C(=O)c2cccc3c(Cl)ccc1c23	44%
O=C1C(Cc2ccccc2)S/C(=N/N=C/c2cccc([N+](=O)[O-])c2)N1c1ccccc1 (centres undefined)	20%
Cc1cc(=O)oc2cc(OC(=O)CCCOc3ccc(Cl)cc3Cl)ccc12	18%
CCOc1ccc(C(=O)Nc2ccc([N+](=O)[O-])cc2OC)cc1Cl	14%
O=C(NC(=S)Nc1cccc(-c2nc3ccccc3s2)c1)c1cccs1	7%
Cc1ccc(-c2nc3ncccc3o2)cc1NC(=S)NC(=O)/C=C/c1ccccc1	5%
COc1ccccc1-n1c(O)c(C=C2C=Nc3ccccc32)c(=O)[nH]c1=S	7%
O=C(Nc1cccc(C(F)(F)F)c1)c1ccc(I)cc1	1%

SMILES	inhibition
Clc1cccc(NCc2ccncc2)c1	2%
COc1cccc(OCCOc2c(Cl)cc(/C=C3/SC(=S)NC3=O)cc2OC)c1	23%
COC(=O)c1c(NC(=O)c2ccccc2C)sc2c1CCC(C)C2 (centres undefined)	12%
N#C/C(=C\c1ccccc1OCCOc1ccc([N+](=O)[O-])cc1)C(N)=O	57% (active)
COc1cc(C(=O)N/C(=C/c2ccco2)C(=O)Nc2ccccc2)cc(OC)c1OC	9%
CCCOC(=O)c1ccc(NC(=O)c2cccc([N+](=O)[O-])c2)cc1	17%
CC(=O)Oc1ccc(-c2cccc(C(=O)OC(C)C)c2)cc1	9%
O=C(Nc1ccc(-c2nc3cc(Cl)ccc3o2)cc1)c1sc2ccccc2c1Cl	41%
COC(=O)c1ccc(-c2ccc(/C=C3\SC(=O)N(c4ccccc4)C3=O)o2)cc1	57% (active)
COc1ccc(/C=C/C(=O)Nc2ncc(Cc3ccccc3Cl)s2)cc1	54% (active)
COC(=O)c1c(NC(=O)c2ccco2)sc(C)c1C	15%
CC(C)c1ccccc1OCCCCN1CCCCC1	8%
CCCCC(O)(CCCC)c1ccccc1O	3%
COc1ccccc1CC(=O)Nc1ccc(C)c(Cl)c1	5%
O=C(Nc1ccc(N2CCOCC2)c(Cl)c1)c1cc([N+](=O)[O-])ccc1Cl	24%
Cc1ccc2oc(-c3ccc(NC(=O)COc4ccc(Br)cc4)cc3)nc2c1	59% (active)
O=C(Nc1ccc2oc(-c3cccc(I)c3)nc2c1)c1ccc2c(c1)OCCO2	56% (active)
CSCCOC(=O)C1=C(C)NC(=O)NC1c1ccc([N+](=O)[O-])cc1 (centres undefined)	22%
N=C1/C(=C/c2ccc(-c3ccccc3)o2)C(=O)N=C2SC(c3ccccc3)=NN12	2%
O=C(Nc1ccc2oc(-c3ccc(F)cc3Cl)nc2c1)c1cc(Cl)ccc1Cl	18%
CCOC(=O)C1=C(C)N=c2s/c(=C\c3ccc(-c4ccc(Cl)cc4)o3)c(=O)n2C1c1cc(OC)ccc1OC (centres undefined)	7%
COc1ccc2ccccc2c1/C=C1\SC(=Nc2cccc(Cl)c2C)NC1=O	35%
O=C(Nc1ccc(Cl)c(Cl)c1)OCCOc1cccc(Br)c1	44%
Clc1cccc(C=Nc2ccc(-c3ccc(N=Cc4cccc(Cl)c4Cl)cc3)cc2)c1Cl	17%
COc1ccc(Cc2nc3ccccc3c(=O)n2/N=C/c2c[nH]c3ccccc23)cc1OC	52% (active)

SMILES	inhibition
Cc1ccccc1-c1nc2c3c4c(sc3ncn2n1)CCCCC4	8%
Cc1cccc(C(=O)Nc2cccc(C(=O)Nc3ccccc3Cl)c2)c1	13%
C=CCc1ccc(OCCOCCOc2ccc(C)cc2I)c(OC)c1	13%
O=C1NC(=S)S/C1=C/c1ccc(O)c(Br)c1	3%
CC(C)Cn1nc(-c2ccccc2)c2ccccc2c1=O	18%
Cc1ccc(C(=O)CSc2nc(N)c(C#N)c(-c3ccc(O)cc3)c2C#N)cc1	47%
NC(=O)c1c(N)sc2c1CCCCCC2	20%
CC(C)OC(=O)c1c(NC(=O)c2ccc([N+](=O)[O-])cc2Cl)sc2c1CCCCC2	31%
Cc1ccc(S(=O)(=O)/N=C/c2ccc(F)cc2)cc1	0%
Oc1ccc(Br)cc1-c1nc(-c2ccccc2)c(-c2cccs2)[nH]1	9%
COc1ccc(-c2csc(NC3OC(=O)c4c3ccc(OC)c4OC)n2)cc1 (centres undefined)	20%
Cc1cc2nc(-c3ccc(NC(=O)/C=C/c4ccco4)cc3)oc2cc1C	57% (active)
CS(=O)(=O)N(Cc1ccc(C(=O)Nc2cccc(C(F)(F)F)c2)cc1)c1cccc(Cl)c1	0%
O=C(/C=C/c1ccco1)Nc1ccc(-c2nc3cc(Cl)ccc3o2)cc1	51% (active)
Cc1cccc(NC(=O)c2cc(I)ccc2Cl)n1	0%
O=C1c2ccccc2C(=O)N1CCc1nc2ccccc2c(=O)n1-c1ccc(Br)cn1	40%
Cc1ccc(C(=O)Nc2ccc3nn(-c4ccc(Cl)cc4)nc3c2)cc1[N+](=O)[O-]	51% (active)
COc1cc(/C=C2\SC(=S)N(Nc3ccccc3)C2=O)ccc1O	37%
Clc1cc(-c2ccccc2)nc(-c2ccccc2)n1	24%
O=C(Cc1ccc(Cl)cc1)Nc1ccc2oc(-c3cccc(Br)c3)nc2c1	49%
O=c1[nH]c(=O)n(-c2ccccc2Cl)c(O)c1C=C1C=CC=N1	0%
O=[N+]([O-])c1ccc(Cl)c(C=Nn2c(-c3ccc(Cl)cc3Cl)n[nH]c2=S)c1	16%
Cc1ccc2oc(-c3cccc(NC(=O)/C=C/c4ccco4)c3)nc2c1	6%
CCOC(=O)CNC(=O)c1cccc([N+](=O)[O-])c1	15%
COC(=O)c1ccccc1NS(=O)(=O)c1ccc(NC(C)=O)cc1	4%

SMILES	inhibition
CCOC(=O)c1sc(NC(=O)C2CC3CCC2C3)c(C(=O)OCC)c1C (centres undefined)	10%
N#C/C(=C/c1cccc2ccccc12)c1ccc([N+](=O)[O-])cc1	36%
CSc1nc(-c2ccccc2)c(C#N)c(=O)n1C	15%
COc1ccc(N2C(=O)NC(=O)/C(=C/c3ccc(I)o3)C2=O)cc1	11%
Cc1ccc(NCC(=O)N/N=C\c2c(Br)cc(Br)c(O)c2Br)cc1	17%
Cc1cc(C)c(S(=O)(=O)Nc2cc(Br)c(O)c3ccccc23)c(C)c1	18%
N#C/C(=C/c1ccccc1OCc1ccccc1F)c1ccc([N+](=O)[O-])cc1	54% (active)
CCOC(=O)N(Cc1ccccc1)C(C(=O)O)C(C(=O)O)N(Cc1ccccc1)C(=O)OCC (centres undefined)	0%
O=C(O)c1ccc(N2C(=O)CC(N3CCN(Cc4ccc5c(c4)OCO5)CC3)C2=O)cc1 (centres undefined)	12%
O=C(NC(=S)Nc1ccc(F)c([N+](=O)[O-])c1)c1cccc(Cl)c1	22%
COc1cc(OC)c(OC)cc1CN1CCN(Cc2ccccn2)CC1	5%
CC(C)(C)c1ccc(CNc2cc(N3CCOCC3)ccc2[N+](=O)[O-])cc1	0%
CN1C[N+]([O-])=C(c2ccccc2)C1(C)C	3%
CC(=O)C1=C(O)C(=O)N(c2ccc(Br)cn2)C1c1ccc([N+](=O)[O-])cc1 (centres undefined)	0%
O=C1/C(=C\c2ccc(O)cc2)SC(=S)N1c1ccc(F)cc1	37%
C=CCOc1ccccc1/C=N/NC(=O)c1cccc(I)c1	10%
Cc1ccc(C)c(NCn2nnc3ccccc32)c1	10%
COc1ccc(C(=O)NC(=S)Nc2ccc(-c3nc4cc(C)ccc4o3)c(O)c2)cc1	17%
O=C1/C(=C\c2ccc(-c3ccccc3[N+](=O)[O-])o2)SC(=S)N1C1CCS(=O)(=O)C1 (centres undefined)	23%
CC1=NN(c2nc(-c3ccc(Br)cc3)cs2)C(=O)/C1=C\c1ccc2c(c1)OCO2	40%
Cc1c(NC(=O)c2cc([N+](=O)[O-])ccc2Cl)cccc1-c1nc2ccccc2s1	6%
CCCn1c(O)c(N=NC(=O)C2COc3cc4ccccc4cc3O2)c2ccccc21 (centres undefined)	34%
O=C1C=CC(=O)C(c2cccc(C(F)(F)F)c2)=C1	71% (active)
O=C(CSc1nc2ccc(N3C(=O)c4ccccc4C3=O)cc2s1)c1ccccc1	8%
